An excerpt weighted towards active compounds, which were near 3.2% of everything screened.
HDAC3 inhib: blocks human histone deacetylase 3; inhibition, % at 8.3 µM; AID 2718; recombinant HDAC3, fluorogenic peptide/trypsin coupled, fluorescence; hit rate 0.15% among 320,000; O15379; in the data active means inhibition above about 26%, passing the limit was not always enough; inconclusive means no clear call, values can overlap the other calls
Target sequence (O15379 whole entry, looked up): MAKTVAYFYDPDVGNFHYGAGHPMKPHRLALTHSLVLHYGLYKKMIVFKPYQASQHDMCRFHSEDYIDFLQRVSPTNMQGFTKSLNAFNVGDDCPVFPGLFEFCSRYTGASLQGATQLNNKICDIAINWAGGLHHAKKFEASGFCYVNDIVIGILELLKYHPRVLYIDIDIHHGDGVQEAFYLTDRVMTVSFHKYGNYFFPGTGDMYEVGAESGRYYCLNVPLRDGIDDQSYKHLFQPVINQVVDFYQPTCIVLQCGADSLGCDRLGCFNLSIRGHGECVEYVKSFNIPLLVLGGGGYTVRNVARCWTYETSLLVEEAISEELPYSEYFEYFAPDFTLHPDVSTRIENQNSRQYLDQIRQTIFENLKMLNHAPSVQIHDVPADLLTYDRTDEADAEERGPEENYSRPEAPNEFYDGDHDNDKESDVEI
TMEM16A inh: inhibitors of mouse TMEM16A calcium-activated chloride channel. Q8BHY3. HEK293 TMEM16A/YFP iodide influx fluorescence, ionomycin. normalized B-score (activity score, 25-100; higher = stronger inhibition) at 10 µM. hit rate 1.2% among 310,000;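 active means ratio plate-corrected score three or more library SD toward inhibition, starting fluorescence score within five deviations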;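 further: score derived from kinetic fluorescence span divided by baseline fluorescence per well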
CHT allo act: human CHT allosteric activation | hit rate 0.49% among 310,000 | Q9GZV3 | CHT-expressing cells, membrane potential dye, choline EC20; stronger effect = higher value; LV-AA mutant CHT in HEK293 cells | B-score at 10 µM;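 active means initial fluorescence not abnormally high and integrated response B-score, plate-corrected, over 3 SD above library mean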
TMEM16A act: activators or potentiators of mouse TMEM16A chloride channel; AID 623877; B-score at 10 µM; hit rate 0.3% among 340,000; HEK293 TMEM16A/YFP-H148Q/I152L, iodide quench fluorescence; stronger effect = lower value; Q8BHY3;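 active means fluorescence-ratio B-score plate-corrected deviation score at least 3 library SD below zero, with starting fluorescence score within 5 deviations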;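 further: channel opened by trigger with iodide after compound preincubation; score built on the fluorescence ratio of max minus min over baseline; more negative score means more quench and so TMEM16A activation or potentiation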
PHOSPHO1 inh: blocks human PHOSPHO1 phosphatase activity. Q8TCT1. recombinant PHOSPHO1, absorbance phosphatase assay. inhibition, % at 13.3 µM. hit rate 1.1% among 290,000; in the data active means inhibition above about 60%
CHT inh: inhibitors of human choline transporter CHT; B-score at 10 µM; CHT-expressing cells, membrane potential dye, choline response; stronger effect = lower value; Q9GZV3; hit rate 0.86% among 310,000;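 active means B-score over 3 SD under the library average, and starting fluorescence ratio not unusually high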;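 further: choline stimulus applied at its EC90 after an EC20 pre-addition; B-score computed on integrated fluorescence ratio after choline addition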
Hits are given with their value; - = inactive; ? = inconclusive; . = no result shown.

SMILES	HDAC3 inhib	TMEM16A inh	CHT allo act	TMEM16A act	PHOSPHO1 inh	CHT inh
O=C(Nc1ccccc1C(=O)N/N=C/c1ccco1)c1ccccc1Cl	-	100	-	-	-	-
COC(=O)CSc1nnc(CSc2nc(C)cc(C)n2)o1	-	-	-	-	-	-
CC1CCCCN1C(=O)c1cc(S(=O)(=O)N2CCOCC2)ccc1Cl (stereo not drawn)	-	.	.	-	.	.
CCOC(=O)C1CCN(S(=O)(=O)c2ccc3[nH]c(=O)ccc3c2)CC1	-	-	-	-	-	-
CN(C)c1ccc(/C=N\Nc2ccccn2)cc1	-	-	-	-	-	-
CN(N=Nc1cccc([N+](=O)[O-])c1)c1ccccc1	-	-	-	-	-	-
COC(=O)c1cc(S(=O)(=O)NCC(C)c2ccccc2)cn1C (stereo not drawn)	-	-	-	-	-	-
CC(=O)c1ccc(OCCCC(=O)Nc2cc(S(=O)(=O)N(C)C)ccc2C)cc1	-	-	-	-	-	-
COc1cc(C(Nc2ccccn2)c2ccc3ccc(C)nc3c2O)cc(OC)c1O (stereo not drawn)	-	-	-	-	72.9	-
COc1cc2c(cc1OC)CN(C(C)C(=O)Nc1ccc(NC(C)=O)cc1)CC2 (stereo not drawn)	-	-	-	-	-	-
CCOC(=O)c1sc2nc(CSc3ccccc3)nc(N3CCC(C(N)=O)CC3)c2c1C	-	-	-	-5.8	-	-
CCn1cc(CN2CCc3c([nH]c4ccccc34)C2c2cccc(O)c2)c(C)n1 (stereo not drawn)	-	-	-	-	63.7	-
O=C(c1cc(F)c(F)cc1Cl)N1CCN(c2ccc([N+](=O)[O-])c3ncccc23)CC1	-	-	-	-	-	-
Cc1cccc(NC(=O)CSc2nnc(CNC(=O)c3ccco3)n2C)c1	-	-	-	-	-	-
O=c1[nH]n2c(=O)c3c([nH]c2c1N=Nc1cccc(Cl)c1)CCCC3	-	-	-	-	75.7	-
Cn1c(-c2ccc3ccccc3n2)[n+](C)c2ccccc21	-	-	-	-	-	-
Cc1ccc(C)c(OCC(=O)N(Cc2nnc(-c3ccccc3Cl)o2)C2CC2)c1	.	-	-	-	.	-
CC1C/C(=N\NC(=S)NCc2ccccc2)CC(C)(C)C1 (stereo not drawn)	-	-	-	-	76	-
CCOC(=O)/C=C/S(=O)(=O)c1ccc(NC(C)=O)cc1	-	-	-	-	-	-5.46
Cc1cccc(NC(=O)CSc2ncnc3nc[nH]c23)c1C	-	-	-	-	99	-
Fc1ccc(NC(=S)N2CCCc3ccccc32)cc1	-	-	-	-	95.3	-
CCOc1ccc(CC(=O)Nc2sc(Cc3ccccc3)cc2C(N)=O)cc1OCC	-	-	-	-	97	-
COc1cccc(-c2nnc3sc(-c4ccco4)nn23)c1	-	-	-	-	74	-
CC1CSc2nc3sc4c(c3c(=O)n21)CCCC4 (stereo not drawn)	-	-	-	-	67	-
Cc1ncsc1CCOC(=O)c1ccc(N2CCOCC2)c([N+](=O)[O-])c1	-	-	-	-	-	-
SMILES	HDAC3 inhib	TMEM16A inh	CHT allo act	TMEM16A act	PHOSPHO1 inh	CHT inh
O=C1OC(c2ccccc2)(c2ccc(O)cc2)c2ccccc21 (stereo not drawn)	.	.	.	-	.	.
CCN(CC)CCN1C(=O)C2C3c4ccccc4C(c4ccccc43)C2C1=O (stereo not drawn)	-	-	-	-	-	-
NS(=O)(=O)c1ccc(NC(=S)NC2CCCC2)cc1	-	-	-	-	81	-
c1ccc(CC2CCN(c3ncnc4sccc34)CC2)cc1	.	.	.	-39.9	-	.
Cn1c(N)c(C(=O)Nc2ccc3ccccc3c2)sc1=S	-	-	-	-	96.2	-
CCOC(=O)COc1ccc(CCNC(C)=O)cc1	-	-	-	-	-	-
CN(C)c1ncc(S(=O)(=O)c2ccc(Cl)cc2)c(-c2ccc(Cl)cc2Cl)n1	-	-	-	-7.7	-	-
Cc1nnc(SCCn2c(N3CCCCC3)nc3c2c(=O)n(C)c(=O)n3C)s1	-	-	-	-	.	-
O=S(=O)(c1ccc(F)cc1)N(CCO)CC(O)Cn1c2ccccc2c2ccccc21 (stereo not drawn)	-	-	-	-	-	-
Cc1ccc2cc(CN(C(=O)c3cccnc3)C(C)C)c(=O)[nH]c2c1	-	-	-	-	-	-
Cn1c(=O)[nH]c(=O)c2c1nc(N1CCCCC1)n2C/C=N/Nc1ccc(C(=O)O)cc1	-	-	-	-	64	-
CCc1nnc(NC(=O)CSc2nnc(CSc3nc(C)cc(C)n3)o2)s1	-	-	-	-	94	-
CCN1CCCC1CN(Cc1cc2ccc(C)cc2[nH]c1=O)C(=S)Nc1ccc(F)cc1 (stereo not drawn)	-	-	-	-	-	-
O=C(O)c1ccccc1C(=O)Nc1n[nH]c(=S)s1	?	-	-	-	99	-
Cc1ccc2nc(N(CCCN(C)C)C(=O)c3ccc(S(=O)(=O)N4CCCCCC4)cc3)sc2c1	-	-	-	-	-	-5.47
NNC(=O)c1cccn(Cc2ccc(Cl)cc2Cl)c1=O	-	-	-	-7.2	-	-
COCc1c(C(=O)NC2CCCCCC2)oc2ccccc12	-	-	-	-	-	-
COc1ccc(Cc2n[nH]c(=S)n2-c2ccc3c(c2)OCCO3)cc1	-	-	-	-	-	-
O=C(NC1CCN(Cc2ccccc2)CC1)c1cccc(S(=O)(=O)Nc2cc(C(F)(F)F)ccc2Cl)c1	-	25	-	-	-	-
CCCCC(CC)C(=O)Nc1ncc([N+](=O)[O-])s1 (stereo not drawn)	-	100	-	-	-	-
Cc1ccc(S(=O)(=O)NC(=NC(C)C)c2ccccc2)cc1	-	-	-	-	-	-
CCN1C(=O)C(CC(=O)Nc2ccc(OC)cc2)N(CCc2ccccc2)C1=S (stereo not drawn)	-	-	-	-	-	-
CC(=O)Oc1cc2c(C(=O)NCc3ccncc3)c(C)oc2c2ccccc12	-	-	-	-20.9	-	-
CN1CCN(c2nc(NCc3ccco3)nc(N)c2[N+](=O)[O-])CC1	-	-	-	-	60	-
CN(C)CCCNc1cc(-c2ccccc2)nc2cc(-c3cccc(F)c3)nn12	-	-	-	-	-	-
SMILES	HDAC3 inhib	TMEM16A inh	CHT allo act	TMEM16A act	PHOSPHO1 inh	CHT inh
Cc1ccc(CSc2nnc(-c3ccccc3N)c(=O)[nH]2)cc1	-	-	-	-	102	-
COc1ccc(OC)c(S(=O)(=O)ON2C(=O)c3ccccc3C2=O)c1	37	-	-	-	-	-
O=C(CSc1nnc(-c2ccccc2Br)o1)N1CCOCC1	-	-	-	-	-	-
COc1ccc2occ(C(=O)c3cccs3)c2c1	-	-	-	-	-	-
CC1CCCCN1S(=O)(=O)c1ccc(NC(=O)c2ccco2)cc1 (stereo not drawn)	-	-	-	-	-	-
Cc1ccccc1-n1c2nc(=O)n(C)c(=O)c-2cc2ccccc21	-	100	-	-	-	-
Cc1cc(N2CCN(C)CC2)nc2ccc(NC(=S)NCCCN3CCc4ccccc4C3)cc12	-	-	-	-	-	-
